An excerpt weighted towards active compounds, which were near 2.4% of everything screened.
Tb PGK inh – inhibitors of T. brucei phosphoglycerate kinase | actives 0.043% (n = 380,000) | Potency, µM (highest dose often 57.5 µM), hits mostly inhibitors | PGK/GAPDH coupled, Kinase-Glo luminescence, 60 min; also: nearly all actives have a fitted effect of over 60% in size
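Recombinant glycosomal PGK reaction used 1,3-bisphosphoglycerate generated in-well by GAPDH (100nM final) in 100mM TEA pH 7.6, 5mM MgCl2, 0.01% Tween-20. After 60 minutes at room temperature, ATP was read by Kinase-Glo Plus luminescence end-point.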
Pol eta inh-1 – blocks human DNA polymerase eta activity. recombinant Pol eta, fluorescent DNA replication assay. Potency, µM (series often up to 114 µM), hits mostly inhibitors. actives 1.2% (n = 390,000)
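Fluorescent replication assay: 50 nM final substrate added after a 15 min room-temperature compound preincubation with 10 nM enzyme. Signal taken at 0 min and again at 10 min.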
Pol kappa inh-1 – DNA polymerase kappa (human) inhibition; Q9UBT6; purified Pol kappa, fluorescent DNA synthesis assay, 10 min; Potency, µM (highest dose often 107 µM), hits mostly inhibitors; actives 0.53% (n = 400,000)
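First, compounds were pin-transferred onto 10 nM Pol kappa. After 15 min at room temperature, substrate was added to 50 nM final. Fluorescence was then measured kinetically at 0 and 10 min.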
Pol iota inh – DNA polymerase iota (human) inhibition; Q9UNA4; Pol iota fluorescent replication assay, 10 min; Potency, µM (series often up to 115 µM), usual class: inhibitors; actives 1% (n = 390,000)
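Fluorescent replication assay read twice, at 0 min and 10 min after adding 50 nM (final) substrate. Enzyme (10 nM) and compounds were first incubated 15 min at room temperature; enzyme-free buffer wells were negative controls.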
FEN1 inh – human FEN1 inhibition; P39748; Recombinant FEN1 flap cleavage, fluorescence, 15 min; Potency, µM (series often up to 114 µM), most hits filed as inhibitors; actives 0.35% (n = 390,000); AID 588795; also: nearly all actives have a fitted effect of over 65% in size
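Quantitative HTS format: each compound was titrated, incubated with 10 nM nuclease for 15 min at room temperature, then challenged with flap substrate at 50 nM final. Signal change over 15 min gave concentration–effect curves.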
Pol beta inh-1 – blocks human DNA polymerase beta activity; actives 1.3% (n = 340,000); Potency, µM (titrated, usually from 114 µM), actives largely listed as inhibitors; Pol beta primer extension/strand displacement, fluorescence kinetic
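Preincubation: enzyme (10 nM) with compound, 15 min, RT. Reaction: substrate added to 50 nM final. Reads: 0 and 10 min. Analysis: normalized, Hill fit.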
Pol beta inh-2 – Human Pol beta inhibitor hit validation; actives 87% (n = 250); Potency, µM, hits mostly inhibitors; Pol beta primer extension/strand displacement, fluorescence kinetic; shares compounds with Pol beta inh-1; calls by dose curve
Klenow inh – counter-screen for DNA polymerase beta inhibitors: Klenow fragment inhibition. shares compounds with Pol beta inh-1. Klenow exo- polymerase counter-screen, fluorescent DNA substrate. activity change, negative = inhibition, % at 57.1 µM. 250 tested, under 10 active
HIV RT inh – HIV-1 RT inhibition, pol beta selectivity check; activity % (negative = inhibition, positive = activation), % at 57.1 µM; AID 540301; HIV-1 RT polymerase activity, counter-screen; shares compounds with Pol beta inh-1; 250 tested, under 10 active
POLB valid – validation of human DNA polymerase beta inhibitors. shares compounds with Pol beta inh-1. radiolabeled primer extension gel assay, phosphorimager. inhibition, % at 10 µM. actives 91% (n = 110). AID 540325;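 active = inhibition at 10 µM of 30% or more; inconclusive = no clear call, values can overlap the other calls; inactive = inhibition at 10 µM under 30%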
BAZ2B confirm – confirmation of human BAZ2B bromodomain inhibitors; shares compounds with Pol kappa inh-1; AID 588809; AlphaScreen BAZ2B / biotin-H3K14Ac peptide displacement; actives 100% (n = 25); Potency, µM, usual class: inhibitors; calls by dose curve
AlphaScreen ctr – counter-screen for BAZ2B inhibitors: AlphaScreen signal interference; shares compounds with Pol kappa inh-1; AlphaScreen biotin-His6 peptide bead counterscreen, signal decrease; Potency, µM (series often up to 57.1 µM), usual class: inhibitors; 25 tested, under 10 active; AID 588859;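 active = clear concentration-dependent signal drop in the bead assay lacking the target, so a primary-screen artifact; inconclusive = weak, partial or single-dose response; inactive = no response, so a real primary hit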
PGK validate – validation of Trypanosoma brucei phosphoglycerate kinase inhibitors | shares compounds with Pol kappa inh-1 | TbPGK coupled GAPDH assay, Kinase-Glo luminescence | Potency, µM (highest dose often 57.5 µM), actives largely listed as inhibitors | actives 79% (n = 500) | AID 686980; also: nearly all actives have a fitted effect of over 65% in size
POLI cherry-pick – Confirm cherry-picked inhibitors of human polymerase iota. shares compounds with Pol kappa inh-1. Pol iota primer extension, TAMRA/BHQ fluorescence. Potency, µM, most hits filed as inhibitors. actives 77% (n = 1,500)
Pol kappa inh-2 – confirmation of human DNA polymerase kappa inhibitors; AID 720501; purified Pol-kappa, fluorescent strand-displacement substrate; shares compounds with Pol eta inh-1; Potency, µM, usual class: inhibitors; actives 76% (n = 920)
Pol eta inh-2 – Pol eta (human) inhibition, cherry-pick confirmation; Pol eta primer extension, TAMRA/BHQ fluorescence, 10 min; AID 720502; actives 64% (n = 2,600); Potency, µM, usual class: inhibitors; shares compounds with Pol eta inh-1
Of the large screens only hits and unclear results are named; the others gave an inactive call (follow-up assays come after a bar, where shown). Unless noted, calls follow the shape of the dose curve; as a rule, active = well fitted curve in the direction sought with a large enough effect; inconclusive = small, poorly fitted or top-dose-only effect, or another doubt; inactive = no such curve, though single readings can be large; an effect the other way counts as inactive or inconclusive.

C[C@@H]1O[C@@H](O[C@@H]2C=C3CC[C@@H]4[C@@H](CC[C@]5(C)[C@H](c6ccc(=O)oc6)CC[C@@]45O)[C@@]3(C)CC2)[C@H](O)[C@H](O)[C@H]1O	none (no result: Tb PGK inh, Pol eta inh-1, Pol beta inh-1)
CN1/C(=C\C=C2C(=O)NC(=O)NC2=O)C(C)(C)c2ccccc21	none
O=C(COC(=O)c1c2c(nc3ccccc13)/C(=C/c1ccco1)CC2)NC1CCCC1	Pol eta inh-1 3.55µM, Pol kappa inh-1 31.6µM, Pol iota inh 12.6µM, Pol beta inh-1 3.16µM | Pol beta inh-2 25.1 | Klenow inh inactive | HIV RT inh inactive | POLB valid 98.8 | BAZ2B confirm 7.08 | AlphaScreen ctr inconclusive | POLI cherry-pick 13.4 | Pol kappa inh-2 11.9 | Pol eta inh-2 16.9
O=C1NC(=S)N(c2ccc(F)cc2)C(=O)/C1=C\c1ccoc1	Tb PGK inh 10µM, Pol eta inh-1 1µM, Pol kappa inh-1 1µM, Pol iota inh inconclusive, FEN1 inh 7.94µM, Pol beta inh-1 2.24µM | PGK validate 0.231µM
Cc1ccccc1C(=O)Nc1cc(-c2ccc(Cl)cc2)nn1-c1ccccc1	Pol beta inh-1 inconclusive
CCOC(=O)CCCc1sc(N)nc1-c1[nH]c(=O)[nH]c1C	Pol eta inh-1 inconclusive, Pol kappa inh-1 inconclusive, Pol iota inh inconclusive | BAZ2B confirm 10 | AlphaScreen ctr inconclusive
C/C(CC(c1ccccc1)c1c(O)c2ccccc2oc1=O)=N\Nc1ccc([N+](=O)[O-])cc1[N+](=O)[O-] (stereo not given)	Pol iota inh inconclusive
CCC(=O)Nc1cc(C(=O)O)ccc1S(=O)(=O)c1ccc(C)cc1	Tb PGK inh inconclusive, Pol eta inh-1 5.62µM, Pol kappa inh-1 inconclusive, Pol iota inh inconclusive, FEN1 inh inconclusive, Pol beta inh-1 10µM | Pol beta inh-2 28.2 | Klenow inh inactive | HIV RT inh inactive | POLI cherry-pick 59.7 | Pol eta inh-2 19
CCOCCCNC(=O)c1c[nH]c2ccc(S(=O)(=O)N(C)c3ccc(Cl)cc3F)cc2c1=O	Pol beta inh-1 inconclusive
C=C(C)C(=O)Nc1cccc(C2=NOC3(C2)C[C@H](C(N)=O)N(C(=O)/C=C/C)C3)c1 (stereo not given in full)	Tb PGK inh inconclusive, Pol eta inh-1 8.91µM, Pol kappa inh-1 inconclusive, Pol iota inh inconclusive, Pol beta inh-1 5.01µM | Pol beta inh-2 7.08 | Klenow inh inactive | HIV RT inh inactive | BAZ2B confirm 7.08 | AlphaScreen ctr inactive | POLI cherry-pick inconclusive | Pol eta inh-2 19
